Shown are actives, neighbours in structure and some others; about 21% of the full set was active somewhere.
MRP-1 activ: activates MRP-1; viability increase, % at 10 µM; hit rate 0.61% among 140,000; H69AR cells + doxorubicin, viability rescue, CellTiter-Glo;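 active means viability gain under doxorubicin at or above a set limit, the compound median plus 3 SD, cut at about 4.7% in these data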;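 further: MRP-1 overexpressing cells given doxorubicin 25 µM after compound pretreatment; 18-22 h compound pretreatment then 72 h with doxorubicin before readout; 0% = doxorubicin-only wells and 100% = vehicle-treated cells without doxorubicin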
CYP2C9 inhib: blocks human cytochrome P450 2C9; CYP2C9 Supersomes, luciferin-H conversion, luminescence; hit rate 20% among 96,000; AID 777; inhibition, % at 5 µM;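 active means blocking of liver enzyme CYP2C9 beyond about 50% at 5 µM, limit read from the data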
Target sequence (P11712 whole entry, looked up): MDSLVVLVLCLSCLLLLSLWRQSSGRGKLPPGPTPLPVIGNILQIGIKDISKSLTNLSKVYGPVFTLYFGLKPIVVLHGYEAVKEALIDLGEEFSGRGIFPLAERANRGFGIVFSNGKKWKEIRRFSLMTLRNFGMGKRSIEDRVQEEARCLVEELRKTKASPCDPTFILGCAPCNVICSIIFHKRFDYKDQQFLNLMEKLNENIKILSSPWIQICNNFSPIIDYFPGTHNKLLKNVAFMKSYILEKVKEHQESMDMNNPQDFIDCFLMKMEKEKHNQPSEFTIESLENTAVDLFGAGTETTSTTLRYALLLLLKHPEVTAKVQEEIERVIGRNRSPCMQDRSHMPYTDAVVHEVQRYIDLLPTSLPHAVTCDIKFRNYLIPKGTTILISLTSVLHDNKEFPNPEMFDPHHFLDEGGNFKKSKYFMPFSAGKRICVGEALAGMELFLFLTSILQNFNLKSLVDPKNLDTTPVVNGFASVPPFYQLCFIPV
MRP resist rev: MRP-mediated drug resistance reversal. AID 602. H69AR cells + 2 uM doxorubicin, CellTiter-Glo, 72 h. hit rate 0.04% among 85,000. differential viability (reversal), % at 10 µM;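 active means viability drop by adding the cancer drug above about 55%, with treated viability meeting a 40% cutoff, limit read from the data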;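 further: viability without doxorubicin minus viability with 2 µM doxorubicin for each compound; larger differential means the compound sensitizes cells more to doxorubicin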
CYP2C19 act: activators of human cytochrome P450 2C19. P33261. recombinant CYP2C19, luciferin-H EGE luminescence; stronger effect = higher value; 0 = fully inhibited enzyme, 1 = untreated enzyme. 96,000 tested, under 10 active. AID 1025. activation factor at 5 µM;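 active means activation factor of at least 2 at 5 µM in the primary screen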;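 further: 0 = wells with 2.5 mM tranylcypromine and 1 = vehicle-only wells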
CYP2C9 activ: activators of human CYP2C9. P11712. recombinant CYP2C9, luciferin-H conversion, luminescence; stronger effect = higher value; factor 1 = untreated enzyme, 0 = blocked. activation factor at 5 µM. hit rate 1.4% among 96,000. AID 1024;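 active means activation factor of 2 or more for CYP2C9 at a 5 µM dose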;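 further: 0 = sulfaphenazole-blocked wells and 1 = vehicle-only wells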
CYP2C19 inh: human CYP2C19 inhibition; P33261; CYP2C19 Supersomes, luciferin-H EGE luminescence, 30 min; inhibition, % at 5 µM; hit rate 21% among 96,000; AID 778;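 active means CYP2C19 inhibition above a set limit at 5 µM in the primary screen, cut at about 50% in these data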;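 further: plate controls were negative control wells for no effect and 2.5 mM tranylcypromine positive control for full effect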
* marks the source's active call; other numbers are inactive results; . = not tested or not shown.

SMILES | MRP-1 activ | CYP2C9 inhib | MRP resist rev | CYP2C19 act | CYP2C9 activ | CYP2C19 inh
Cc1ccc(C2NC(=O)Cc3ccccc32)cc1 (stereo not drawn) | -2.5 | 1.7 | -2.5 | 0.3 | 1 | 65.1*
CC(=O)NC1=C(C#N)C(c2ccccc2)c2c(ccc3ccccc23)O1 (stereo not drawn) | -2.3 | 95.4* | . | 0.1 | 0 | 91.0*
CCOC(=O)N1CCN(S(=O)(=O)c2ccc(OCC)c(C)c2)CC1 | -3.6 | -66.4 | 2.9 | 0 | 1.7 | 95.6*
CCN=c1sc2ccccc2n1CC(O)COc1ccccc1 (stereo not drawn) | -2.3 | 92.8* | 2.8 | 0 | 0.1 | 98.8*
Cn1c(SCC(=O)Nc2cc(C(C)(C)C)nn2-c2ccccc2)nc2ccccc21 | -2.4 | . | . | . | . | .
CCOC(=O)CSc1cc(C(F)(F)F)nc(-c2ccccn2)n1 | -0.6 | -0.3 | . | 1.1 | 1 | -9.0
COc1cc2c(cc1OC)-c1cc(N3CCCCCC3)nc(=O)n1CC2 | -2.7 | 30.9 | . | 1 | 0.7 | -2.0
CCN(CC)c1ccc(-c2nc3cnccc3n2C)cc1 | 0.4 | 91.8* | 3.6 | 0.1 | 0.1 | 90.3*
COC(=O)c1ccc(OS(=O)(=O)c2ccc(NC(C)=O)cc2)cc1 | -3.5 | . | . | . | . | .
O=C(CSc1nc2cc(Cl)ccc2o1)NCCc1ccccc1 | 2.5 | 65.1* | -12.8 | 0.5 | 0.3 | 50.9*
O=C(c1cnccn1)N1CCN(C/C=C/c2ccccc2)CC1 | -2.7 | 3.4 | 0.1 | 0.9 | 1 | 7.5
O=[N+]([O-])c1cccc(/C=N/n2c(COc3ccccc3)n[nH]c2=S)c1 | -3.1 | 49.6 | . | 0.6 | 0.5 | 41.3
Cc1ccc(C(=O)CC(=O)COc2ccc(Cl)cc2)cc1 | 0.0 | . | . | . | . | .
COc1cccc(/C=N\n2c(C)nnc2C)c1OC | -4.7 | -7.9 | . | 1.2 | 1.1 | -18.4
CCOc1ccc(NC(=O)Cn2nnc(-c3ccccc3NC(=O)c3cccs3)n2)cc1 | -2.4 | 50.5* | . | 0.8 | 0.5 | 19.0
Cn1nc(C(F)(F)F)c(C(=O)Nc2ccc(F)cc2F)c1Sc1cccc(C(F)(F)F)c1 | 0.6 | 60.1* | . | 0.1 | 0.4 | 87.4*
CCOC(=O)N(CC)OC(=O)Nc1ccc(Cl)cc1 | 0.3 | 57.9* | -0.5 | 0.2 | 0.4 | 77.6*
COc1ccc2cc3cc(C(=O)N4CCN(Cc5ccc6c(c5)OCO6)CC4)oc3nc2c1 | 2.3 | 52.9* | . | 0.8 | 0.5 | 20.1
O=C(COC(=O)c1cc(=O)c2ccccc2o1)Nc1ccc2ccccc2c1 | -1.0 | . | . | . | . | .
COc1cc2c(cc1NC(=O)CSc1nnc(Cc3cccs3)n1C)oc1ccccc12 | -1.6 | 56.6* | -16.3 | 0.8 | 0.4 | 15.1
CCOC(=O)c1ccc(NC(=O)CCc2ccc(C)o2)cc1 | -1.9 | 55.3* | . | 0.8 | 0.4 | 16.8
O=C(CN(C1CCCCC1)S(=O)(=O)c1ccc(Cl)cc1)NCc1ccncc1 | -1.1 | 82.5* | 10.7 | 0.1 | 0.2 | 94.4*
COc1ccc(C2NC(c3ccc(OC)cc3)C(c3ccccc3)C(=O)C2c2ccccc2)cc1 (stereo not drawn) | -0.9 | . | . | . | . | .
COc1cccc(-c2nc(N3CCN(c4ccccc4)CC3)c3ccccc3n2)c1O | -2.8 | 55.1* | . | 0.8 | 0.4 | 20.6
N/C(Cn1nnc(-c2ccccc2)n1)=N\O | -1.6 | -5.4 | -2.9 | 1.1 | 1.1 | -10.2
SMILES | MRP-1 activ | CYP2C9 inhib | MRP resist rev | CYP2C19 act | CYP2C9 activ | CYP2C19 inh
CC1CC(C)CN(c2ncc3c(n2)CC(c2ccccc2)CC3=O)C1 (stereo not drawn) | 0.0 | 89.7* | 11.3 | 0.3 | 0.1 | 74.4*
CCOC(=O)N1CCN(S(=O)(=O)c2ccc(C(=O)NNc3nc4c(C)cccc4s3)cc2)CC1 | -4.1 | . | . | . | . | .
Cc1cccc(NS(=O)(=O)c2cc(C(=O)OC(C)C(=O)NCc3ccc4c(c3)OCO4)ccc2C)c1 (stereo not drawn) | 4.8* | . | . | . | . | .
COc1ccccc1CN(C)C(=O)c1ccc2c(c1)NC(=O)CS2 | -1.6 | -94.4 | . | 0.1 | 1.9 | 92.7*
CC(NC(=S)Nc1ccc(Cl)cc1Cl)C(c1cccs1)N1CCCC1 (stereo not drawn) | -5.4 | . | . | . | . | .
O=C1CCCc2ccccc2N1Cc1ccc(Cl)cc1 | -1.5 | 68.5* | . | 0.1 | 0.3 | 91.0*
O=C(NCCc1ccccc1)c1ccc2nc(-c3ccco3)c(-c3ccco3)nc2c1 | -1.1 | 97.9* | -3.0 | 0.1 | 0 | 93.6*
CCCCCCCCCCSc1n[nH]c(N)n1 | -2.0 | . | . | . | . | .
Cc1ccccc1C1CC(c2ccc(Br)cc2)Nc2nc(N)nn21 (stereo not drawn) | -1.4 | . | 20.9 | . | . | .
CN(CCNC(=O)C1CC(=O)N(C2CCCC2)C1)Cc1ccccc1 (stereo not drawn) | . | . | 0.8 | . | . | .
COc1ccccc1N1CCN(S(=O)(=O)c2cccs2)CC1 | -1.3 | 82.7* | 4.2 | 0.7 | 0.2 | 28.1
COc1ccccc1N1CCN(S(=O)(=O)c2ccc(Br)s2)CC1 | -0.6 | 29.2 | 11.8 | 0.7 | 0.7 | 28.8
CCc1ccc2[nH]c(O)c(N=Nc3nc(-c4ccccc4)cs3)c2c1 | -3.7 | 12.3 | . | 0.9 | 0.9 | 11.6
COc1ccc(N(Cc2ccccc2)C(=O)c2ccccc2[N+](=O)[O-])cc1 | -2.9 | 18.6 | . | 0.4 | 0.8 | 60.8*
Nc1nnc(SCc2cccnc2)s1 | -0.7 | -13.2 | 6.6 | 1.1 | 1.1 | -13.1
O=C(Nc1ccc(Cl)cc1C(=O)NCc1cccnc1)c1ccco1 | -5.0 | 57.6* | -14.1 | 0.8 | 0.4 | 22.7
CC(C)Sc1nnc(CNC(=O)C23CC4CC(CC(C4)C2)C3)n1C1CCCCC1 | -2.2 | . | . | . | . | .
Cc1ccc2nc(Nc3nc(-c4ccccc4)cc(=O)[nH]3)nc(C)c2c1 | -1.5 | 54.8* | . | 0.7 | 0.5 | 25.6
CN=C(Nc1cc(C)nn1-c1ccccc1)c1ccc(F)cc1 | -0.2 | 45.3 | -0.6 | 0.1 | 0.5 | 91.7*
CC(C)SCc1nc2ccccc2[nH]1 | -2.1 | -8.0 | -11.7 | 0.6 | 1.1 | 39.0
Cc1ccccc1NC(=O)CC1SC(=NC2CCCCC2)NC1=O (stereo not drawn) | 1.2 | 67.3* | 4.3 | 1 | 0.3 | 1.1
CC(=O)Nc1ccc(S(=O)(=O)N2CCc3c(Cl)cccc3C2)cc1 | -2.6 | -168.7 | -0.3 | 0.4 | 2.7* | 64.6*
Cc1cc(C)cc(OCc2nnc(SCC(=O)OC(C)C)o2)c1 | -0.5 | -25.9 | 10.8 | 0.4 | 1.3 | 59.7*
